The structures appear in SMILES notation. Among all 310,000 compounds or so, about 14,000 (4.5%) showed an effect of 50% or more. Effects have a minus sign here. For the sample, strong results were picked, then their nearest neighbours and some compounds at random.

Consider 88 compounds from article PMC4336329 (PLoS ONE, 2015).
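Note: peak tail current of the secondary pulse compared with the same well before compound.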

This experiment deals with human ether-à-go-go-related gene (hERG) potassium channel (human, UniProt Q12809). The experiment is described as follows: primary screen, population patch clamp on CHO cells stably expressing hERG; higher = less effect of the substance.
Sequence of human ether-à-go-go-related gene (hERG) potassium channel (Q12809 whole entry, looked up): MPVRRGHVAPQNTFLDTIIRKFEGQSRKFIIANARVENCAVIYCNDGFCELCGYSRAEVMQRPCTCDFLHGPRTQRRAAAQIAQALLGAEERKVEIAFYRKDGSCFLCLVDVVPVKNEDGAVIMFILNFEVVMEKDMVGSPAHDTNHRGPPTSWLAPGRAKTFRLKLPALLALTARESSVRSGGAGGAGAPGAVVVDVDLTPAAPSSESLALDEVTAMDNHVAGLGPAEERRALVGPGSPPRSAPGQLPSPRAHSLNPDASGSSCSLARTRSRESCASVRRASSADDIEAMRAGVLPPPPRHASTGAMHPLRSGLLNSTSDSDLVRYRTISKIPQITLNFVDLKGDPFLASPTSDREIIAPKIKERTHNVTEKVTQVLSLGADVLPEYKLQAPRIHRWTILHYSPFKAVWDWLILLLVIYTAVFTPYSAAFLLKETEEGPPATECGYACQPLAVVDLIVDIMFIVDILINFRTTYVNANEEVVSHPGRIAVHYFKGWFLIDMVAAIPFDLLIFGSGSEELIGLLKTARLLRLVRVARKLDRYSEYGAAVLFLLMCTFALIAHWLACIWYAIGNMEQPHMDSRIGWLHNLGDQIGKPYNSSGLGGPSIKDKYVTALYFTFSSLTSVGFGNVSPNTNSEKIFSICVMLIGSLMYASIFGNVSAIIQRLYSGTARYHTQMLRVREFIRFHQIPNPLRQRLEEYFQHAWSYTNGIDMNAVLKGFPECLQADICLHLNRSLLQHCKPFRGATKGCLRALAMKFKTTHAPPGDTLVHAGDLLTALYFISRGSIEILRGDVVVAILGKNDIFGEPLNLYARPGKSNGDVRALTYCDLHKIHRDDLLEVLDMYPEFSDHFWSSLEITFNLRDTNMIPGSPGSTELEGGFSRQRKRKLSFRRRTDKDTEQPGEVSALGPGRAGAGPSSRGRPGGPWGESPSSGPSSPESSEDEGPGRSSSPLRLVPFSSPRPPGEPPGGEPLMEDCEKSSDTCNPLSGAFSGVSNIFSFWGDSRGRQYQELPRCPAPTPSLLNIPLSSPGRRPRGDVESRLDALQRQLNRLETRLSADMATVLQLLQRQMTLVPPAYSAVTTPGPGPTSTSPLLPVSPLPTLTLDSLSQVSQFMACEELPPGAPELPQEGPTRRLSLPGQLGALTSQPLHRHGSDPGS
In the case of `O=C(COC(=O)c1ccco1)NCc1ccc(Cl)cc1`, the “hERG current change (%, negative = inhibition) at 10uM” value was 4.21%. Turning to `CCC1(OC(=O)CN)C(=O)OCc2c1cc1n(c2=O)Cc2cc3ccccc3nc2-1.Cl` (stereo not shown), the “hERG current change (%, negative = inhibition) at 10uM” value worked out at 8.16%. In the case of `COc1ccc(CCn2c(C(C)C)nc3oc4ccccc4c(=O)c3c2=O)cc1` it was -75.3%. For the compound `CN1C(=O)C(C)(C)c2cc(S(=O)(=O)N3CCCC(C(=O)NCc4ccc(Cl)cc4)C3)ccc21` (stereo not shown), the “hERG current change (%, negative = inhibition) at 10uM” value was -8.2%. Take `Cc1[nH]c2ccccc2c1Cc1nnc(SCC(=O)NCc2ccco2)o1`: the “hERG current change (%, negative = inhibition) at 10uM” value was 4.19%. Regarding `COCCNC(=O)c1ccc(CN2CCC(Cc3ccccc3)CC2)cc1`, the “hERG current change (%, negative = inhibition) at 10uM” value stood at -11.6%. In the case of `COc1ccc(NC(=O)CSc2nnc(-c3ccccc3C)n2N)cc1` it was 31.2%. On to `O=C(c1ccco1)N1CCN(CC(O)Cn2c3ccccc3c3ccccc32)CC1` (stereo not shown), for which the “hERG current change (%, negative = inhibition) at 10uM” value is given as -41.9%. In the case of `Cc1ccc(C)c(NC(=O)C2C3CCCC2C3c2ccccc2)c1` (stereo not shown) it was 6.75%; in that of `COC(=O)C1=C(c2c(C)noc2C)C[C@@H]2CC[C@H]1N2C(=O)N1CCCCC1`, 17.1%.

For the compound `COc1ccc(-n2cnnc2SCC(=O)NC2CCS(=O)(=O)C2)cc1` (stereo not shown), the “hERG current change (%, negative = inhibition) at 10uM” value stood at 8.52%. Then `COc1ccc(-c2nc(CS(=O)CC(=O)NC3CCC(C)CC3)c(C)o2)cc1OC` (stereo not shown), with -34.6%; and `O=C(NCCOc1ccccc1)c1ccccc1SCC(=O)N1CCCC1`, with 14.9%; and `Cc1ccccc1C(=O)N1CCN(c2ccc([N+](=O)[O-])c(N3CCOCC3)c2)CC1`, with -16.3%. In the case of `CCOC(=O)C1CCCN(Cc2cccc(Cl)c2)C1` (stereo not shown) it was -8.02%; in that of `Cc1sc(NC(=O)/C=C/c2ccc3c(c2)OCO3)nc1-c1ccccc1`, 8.5%.

On to `COc1ccc(NC(=O)c2ccccc2CC[N+](=O)[O-])cc1`, for which the “hERG current change (%, negative = inhibition) at 10uM” value is recorded as 9.51%. In the case of `Cc1onc(-c2ccccc2Cl)c1C(=O)Nc1ccc(OCC(=O)N2CCOCC2)cc1` it was -3.95%; in that of `Cc1nnc(C)c2c(C)n(Cc3ccc4c(c3)OCO4)c(C)c12`, -71.4%; in that of `COc1cc(C2C(C#N)=C(N)Oc3c2c(-c2ccccc2)nn3-c2ccccc2)cc(OC)c1OC` (stereo not shown), -65%.

With `Cn1c(=O)c2c(ncn2CC(=O)OCc2ccccc2)n(C)c1=O`, the “hERG current change (%, negative = inhibition) at 10uM” value is recorded as -6.21%. In the case of `CC(=O)Nc1cc2nc(C)n(Cc3ccccc3[N+](=O)[O-])c2nc1C` it was 17.4%; in that of `O=C(CSc1nc2ccc([N+](=O)[O-])cc2[nH]1)c1ccc(Cl)cc1`, 12.1%. In the case of `CC(=O)N1c2c(cc(Br)cc2S(=O)(=O)NCc2ccc(C)cc2)CC1C` (stereo not shown), the “hERG current change (%, negative = inhibition) at 10uM” value is reported as -59.5%.

For `COCC(C)n1c(C)cc(C(=O)CN2C(=O)NC3(CCCCC3C)C2=O)c1C` (stereo not shown), the “hERG current change (%, negative = inhibition) at 10uM” value was -8.29%. Then `CCc1ccc(CN(C)C(=O)c2cc(S(=O)(=O)N3CCOCC3)ccc2N2CCCC2)cc1`, with -50.1%. Then `COC(=O)C1C(=O)C=C(Nc2ccc(F)cc2F)CC1c1ccccc1` (stereo not shown), with -16.9%; and `CCN(CC)S(=O)(=O)c1cccc(NC(=O)c2ccc(C#N)cc2)c1`, with -35%. On to `COc1ccc(S(=O)(=O)N2CCOC2CNC(=O)C(=O)NCc2ccc3c(c2)OCO3)cc1` (stereo not shown), for which the “hERG current change (%, negative = inhibition) at 10uM” value is given as -25.6%.

`Cc1ccc(CSc2nnc(-c3ccccn3)n2C)cc1`: the “hERG current change (%, negative = inhibition) at 10uM” value was -3.39%. For the compound `Cc1ccc(S(=O)(=O)N2CCN(CC(=O)N3CCOCC3)CC2)cc1`, the “hERG current change (%, negative = inhibition) at 10uM” value is on record as 16.8%. For the compound `CNC(=O)C(C)c1ncc(C(F)(F)F)cc1Cl` (stereo not shown), the “hERG current change (%, negative = inhibition) at 10uM” value is 17.6%. In the case of `COC(=O)c1ccc(OC(=O)C2CSC3(C)CCC(=O)N23)cc1` (stereo not shown) it was -1.4%; in that of `Fc1ccc(/C=C/c2nnc(-c3cccs3)o2)cc1`, 16.7%. In the case of `Cc1ccc(-c2nnc(SCC(=O)Nc3nccs3)n2N)cc1` it was -10.4%. In the case of `COc1ccccc1NC(=O)C1(C)Cc2ccccc2C(=O)O1` (stereo not shown) it was -10.2%; in that of `CCOC(=O)C1CCN(Cc2cn(C)nc2-c2ccc(Oc3ccccc3)cc2)CC1`, -44.9%; in that of `Cn1ccnc1SCCNC(=O)CCc1nnc(CCc2ccccc2)o1`, -10.2%. Regarding `Cc1nc2c(-c3ccc(F)cc3)c(C)nn2c(C)c1CCC(=O)Nc1ccccc1`, the “hERG current change (%, negative = inhibition) at 10uM” value is on record as 0.666%. Then `Nc1cc(Cl)ccc1N1CCOCC1`, with -1.57%; and `O=C(Nc1ccnn1C1CCN(Cc2ccc(OC(F)F)cc2)CC1)C1CCCC1`, with -75.3%; and `COc1ccc(C2C(C#N)=C(SC)NC3=C2C(=O)CC(C)(C)C3)cc1` (stereo not shown), with -15.4%.

`O=S(=O)(O)c1nc2ccccc2n1Cc1ccccc1`: the “hERG current change (%, negative = inhibition) at 10uM” value was -10.5%. Then `C=CCn1c(COc2ccc(OC)cc2)nnc1SC(C)C(=O)NC1CC1` (stereo not shown), with -11.6%; and `O=C1CC(=Nc2ccccc2)NN1c1ccccc1`, with 23.1%; and `COc1ccc(NC(=O)c2ccccc2OCc2c(C)noc2C)cc1OC`, with -37.5%. Then `COc1ccc(C(=O)Nc2nnc(S(=O)(=O)N3CCCCCC3)s2)cc1OC`, with -0.855%; and `CCCCNS(=O)(=O)c1ccc2nc(-c3cccs3)cc(C(=O)NCC(OC)OC)c2c1`, with 9.85%; and `Cc1ccc(NC(=S)N(CCCN2CCC(C)CC2)Cc2ccco2)cc1C`, with -70.3%. In the case of `CCCCN(CCCNC(=O)c1ccc(CS(=O)(=O)c2c(Cl)cccc2Cl)o1)Cc1ccccc1` it was -66.1%; in that of `Cc1ccccc1CNC(=O)/C=C\C(=O)O`, 3.23%.

In the case of `Cc1ccccc1C(O)(Cc1ccccc1)C1CN2CCC1CC2.Cl` (stereo not shown), the “hERG current change (%, negative = inhibition) at 10uM” value is -55.2%. With `CC(=O)c1ccc(Nc2cc(C)nc3ccccc23)cc1`, the “hERG current change (%, negative = inhibition) at 10uM” value is -31.3%. As for `N#C/C(=C/c1cccc(C(F)(F)F)c1)c1nc(CCN2C(=O)c3ccccc3C2=O)cs1`, the “hERG current change (%, negative = inhibition) at 10uM” value stood at -0.904%. Then `CCOc1ccc(C(=O)NCC(=O)N2CCN(C/C=C/c3ccccc3)CC2)cc1OCC`, with -41.7%. In the case of `CCC(C)NCCCCOc1ccc(Br)cc1.O=C(O)C(=O)O` (stereo not shown) it was -32.6%; in that of `CC1CCN(c2nc3c(c(=O)[nH]c(=O)n3C)n2Cc2ccccc2)CC1`, 7.99%. Then `Cc1c(CC(=O)N2CCN(C(=O)C3COc4ccccc4O3)CC2)c(=O)oc2c(C)c(O)ccc12` (stereo not shown), with -20%.

As for `CCCCN(CC)C(=O)c1n[nH]c(=O)c2ccccc12`, the “hERG current change (%, negative = inhibition) at 10uM” value came to 2.92%. Then `Cc1ccccc1C(=O)Nc1ccnn1C1CCN(Cc2cnn(C)c2)CC1`, with -26.5%; and `Cc1ccc2c(c1)nnn2C1CCN(C(=O)NCc2ccccc2)CC1`, with -76.7%; and `COc1cc(CNC(C)(C)CO)cc(Br)c1OCc1ccccc1.Cl`, with -17.2%. With `CN1CCN(CCC(C#N)(c2ccccc2)c2ccccc2)CC1.Cl`, the “hERG current change (%, negative = inhibition) at 10uM” value was -62.9%. Then `CCC(=O)Nc1cccc(C(=O)/C=C/c2ccccc2)c1`, with -37%. In the case of `Cc1ccc(CSCC(=O)N(C)CC(=O)Nc2ccccc2C(F)(F)F)cc1` it was -0.53%; in that of `Cc1onc(-c2ccccc2)c1-c1csc(N/N=C/c2ccccc2)n1`, 8.79%; in that of `COc1ccc(C(=O)C2CCCN(Cc3ccc(F)cc3F)C2)cc1F` (stereo not shown), -29.8%. Then `Cc1c(Cc2ccccc2)c(=O)oc2c(C)c(OCc3nn[nH]n3)ccc12`, with 11.3%; and `Cn1c(=O)c(=O)n(C)c2cc(S(=O)(=O)NCCOc3ccccc3Cl)ccc21`, with 1.26%; and `CCc1cc(=O)oc2cc(OC(C)C(=O)NCc3ccccn3)ccc12` (stereo not shown), with 14.4%.

Regarding `Cc1ccc(-n2c(-c3ccccc3)n[nH]c2=S)c(C)c1`, the “hERG current change (%, negative = inhibition) at 10uM” value was 7.9%.

Regarding `Cn1c(CNC(=O)c2ccco2)nnc1SCC(=O)c1ccccc1`, the “hERG current change (%, negative = inhibition) at 10uM” value was 10.6%. Then `CCCn1c(-c2ccc[nH]c2=O)nc2ccccc21`, with 15.6%.

On to `Cc1cc(C)c2c(n1)nn1c(N3CCN(c4ccccc4)CC3)cc(C)nc21`, for which the “hERG current change (%, negative = inhibition) at 10uM” value came out at 4.66%. For `CC(C)Cc1n[nH]c(=O)[nH]1`, the “hERG current change (%, negative = inhibition) at 10uM” value worked out at -6.31%. Then `O=C(CCC(=O)N1CCOc2ccc(Cl)cc21)NCCN1CCOCC1`, with 3.97%; and `CC(C)CCCN1C(Nc2ccccc2)=NC[C@@H]1Cc1ccccc1`, with -62.3%. On to `CN(CC(=O)Nc1ccc(Cl)c(C(F)(F)F)c1)C(=O)CCCNC(=O)c1ccc(Cl)cc1`, for which the “hERG current change (%, negative = inhibition) at 10uM” value was -52.2%.

Turning to `O=C1N(Cc2cccc(Cl)c2)C[C@@H]2C[C@@H](c3cccc4cccnc34)N3CCC[C@@]123`, the “hERG current change (%, negative = inhibition) at 10uM” value is -78%. On to `COc1ccc(NCc2ccc3c(c2)OCO3)cc1Cl`, for which the “hERG current change (%, negative = inhibition) at 10uM” value came out at -4.31%. Then `CCOC(=O)c1ccc(NS(=O)(=O)c2c(C)nc3sccn3c2=O)cc1`, with 1.63%; and `O=[N+]([O-])c1ccc(Oc2ccc(/C=N/O)cc2)nc1`, with 0.3%; and `CC(C)c1ccc(S(=O)(=O)N2CCN(C(=O)C3CCN(C(=O)c4ccc(F)cc4)CC3)CC2)cc1`, with -53.7%. In the case of `COc1ccc(C(=O)Nc2ccnn2C2CCN(C(=O)c3cccnc3)CC2)cc1` it was 12.3%. Consider `COc1cc(C(=O)N2CCC(n3c(C)nc4cc(F)ccc43)CC2)cc(OC)c1OC`, for which the “hERG current change (%, negative = inhibition) at 10uM” value is -8.07%. In the case of `CCN(CC)c1cc(C)c2cc(NC(=O)c3cccs3)ccc2n1` it was -72.2%; in that of `O=C(NCCN1CCOCC1)c1ccc2c(c1)N(Cc1ccccc1F)C(=O)c1ccccc1S2`, -27%; in that of `COCCNC(=O)Cn1nc(-c2ccc(C)cc2)ccc1=O`, 8.83%.
